Measurements as given in PubChem BioAssay.
A number with no mark means an inactive call. For part of these data: Results with a measured potency or affinity are listed apart. Calls of active or inactive are those of the source. Unless noted, how the calls were made is not given here.

Columns and labels:
[1] = antimalarial activity against Dd2 strain (AID 2302;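 active means growth inhibition above 50% at the single 2 µM test dose, taken to imply half-maximal potency below 2 µM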;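 further: 0% = DMSO untreated growth and 100% = chloroquine plus artemisinin killed control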); conditions: P. falciparum Dd2 in RBCs, LDH growth readout, 72 h; at 2 µM; stronger effect = higher value
[2] = human hepatoma cell viability loss – ATP luminescence, cytotoxicity control for P. falciparum antimalarial project, primary screen (AID 2303;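 active means inhibition above 50%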;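 further: 0% = DMSO wells and 100% = digitonin-killed cells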); conditions: HepG2 viability, 24-48 h, at 10 µM, stronger effect = higher value
[3] = target: L-lactate dehydrogenase (Plasmodium falciparum (isolate CDC / Honduras)) (UniProt Q27743); test: PfLDH activity inhibition – cell lysate, 3D7 strain, counter-screen for P. falciparum growth inhibition project (AID 2304);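 further: 0% = vehicle and 100% = reference inhibitor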; conditions: P. falciparum 3D7 crude extract, LDH APAD/NBT absorbance; at 2 µM; stronger effect = higher value
Sequence of L-lactate dehydrogenase (Plasmodium falciparum (isolate CDC / Honduras)) (Q27743 whole entry, looked up): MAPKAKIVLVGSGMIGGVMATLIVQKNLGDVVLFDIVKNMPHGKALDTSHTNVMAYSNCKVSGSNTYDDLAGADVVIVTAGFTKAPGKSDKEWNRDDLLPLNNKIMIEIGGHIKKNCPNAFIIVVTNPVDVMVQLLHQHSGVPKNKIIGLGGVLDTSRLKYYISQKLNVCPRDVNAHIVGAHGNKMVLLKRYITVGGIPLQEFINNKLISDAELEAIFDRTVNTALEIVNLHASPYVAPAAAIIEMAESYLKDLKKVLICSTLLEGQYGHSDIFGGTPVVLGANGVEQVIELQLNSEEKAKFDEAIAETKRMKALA

[4] = inhibition of 3D7 malaria parasite growth – strain 3D7 (AID 2306);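 further: 0% = DMSO wells and 100% = chloroquine plus artemisinin control wells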; conditions: P. falciparum 3D7 erythrocytic growth, LDH absorbance, 72 h; at 2 µM; stronger effect = higher value
[5] = target: Calcium-dependent protein kinase 1 (Plasmodium falciparum (isolate 3D7)) (UniProt P62344); test: PfCDPK1 kinase inhibitors, biochemical, TCAMS library (AID 1159585; cut-off not given, nearly all actives have IC50 up to about 0.98 µM;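 further: inhibitors leave more ATP so luminescence rises with inhibition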); conditions: recombinant PfCDPK1, Kinase-Glo ATP depletion luminescence
Sequence of Calcium-dependent protein kinase 1 (Plasmodium falciparum (isolate 3D7)) (P62344 whole entry, looked up): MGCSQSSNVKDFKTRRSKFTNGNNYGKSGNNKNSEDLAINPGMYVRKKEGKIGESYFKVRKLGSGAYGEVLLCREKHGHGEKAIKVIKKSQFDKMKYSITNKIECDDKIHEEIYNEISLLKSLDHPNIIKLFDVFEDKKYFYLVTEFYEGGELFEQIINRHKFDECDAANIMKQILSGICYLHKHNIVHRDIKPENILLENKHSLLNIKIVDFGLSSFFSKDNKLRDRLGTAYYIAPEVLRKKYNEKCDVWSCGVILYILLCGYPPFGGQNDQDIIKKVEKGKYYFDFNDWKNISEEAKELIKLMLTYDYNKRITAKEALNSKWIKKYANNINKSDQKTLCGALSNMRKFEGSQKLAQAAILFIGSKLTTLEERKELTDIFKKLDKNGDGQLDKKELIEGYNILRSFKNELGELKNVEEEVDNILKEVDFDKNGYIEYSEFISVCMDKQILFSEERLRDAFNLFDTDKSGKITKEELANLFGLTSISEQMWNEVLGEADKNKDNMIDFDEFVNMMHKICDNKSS

[6] = target: Plasmodium falciparum protein kinase 6 (PK6, PF3D7_1337100) (UniProt Q8IDW1); test: PfPK6 kinase inhibitors, biochemical, TCAMS library (AID 1159586); conditions: recombinant PfPK6, Kinase-Glo ATP depletion luminescence
Sequence of Plasmodium falciparum protein kinase 6 (PK6, PF3D7_1337100) (Q8IDW1 1-305): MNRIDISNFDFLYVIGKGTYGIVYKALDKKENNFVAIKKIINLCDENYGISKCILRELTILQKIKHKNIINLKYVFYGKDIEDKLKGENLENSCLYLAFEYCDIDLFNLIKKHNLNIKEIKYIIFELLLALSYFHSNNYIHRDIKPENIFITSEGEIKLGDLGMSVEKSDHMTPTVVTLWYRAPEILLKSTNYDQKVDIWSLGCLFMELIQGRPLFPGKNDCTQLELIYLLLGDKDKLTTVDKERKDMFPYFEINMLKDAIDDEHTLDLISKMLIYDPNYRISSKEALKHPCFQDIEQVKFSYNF

[7] = target: Protein kinase 7 (PK7), Plasmodium falciparum 3D7 (PF3D7_0213400) (UniProt Q7YTF7); test: inhibition of Plasmodium PK7 catalytic activity – biochemical, TCAMS antimalarial set, Kinase-Glo luminescence (AID 1159587); conditions: recombinant PfPK7, Kinase-Glo ATP depletion luminescence
Sequence of Protein kinase 7 (PK7), Plasmodium falciparum 3D7 (PF3D7_0213400) (Q7YTF7 1-343): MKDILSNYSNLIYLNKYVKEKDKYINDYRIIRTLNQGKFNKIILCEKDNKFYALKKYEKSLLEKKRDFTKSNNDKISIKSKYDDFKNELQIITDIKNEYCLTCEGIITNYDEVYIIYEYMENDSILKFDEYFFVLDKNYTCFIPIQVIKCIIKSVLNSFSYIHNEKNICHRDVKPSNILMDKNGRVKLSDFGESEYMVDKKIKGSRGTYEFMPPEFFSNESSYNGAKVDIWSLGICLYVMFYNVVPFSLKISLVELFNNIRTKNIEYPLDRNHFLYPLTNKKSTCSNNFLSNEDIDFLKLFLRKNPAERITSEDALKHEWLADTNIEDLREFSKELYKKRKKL

[8] = target: Calcium-dependent protein kinase 4 (Plasmodium falciparum (isolate 3D7)) (UniProt Q8IBS5); test: PfCDPK4 kinase inhibitors, biochemical, TCAMS library (AID 1159588; cut-off not given, nearly all actives have IC50 up to about 0.91 µM); conditions: recombinant PfCDPK4, Kinase-Glo ATP depletion luminescence
Sequence of Calcium-dependent protein kinase 4 (Plasmodium falciparum (isolate 3D7)) (Q8IBS5 whole entry, looked up): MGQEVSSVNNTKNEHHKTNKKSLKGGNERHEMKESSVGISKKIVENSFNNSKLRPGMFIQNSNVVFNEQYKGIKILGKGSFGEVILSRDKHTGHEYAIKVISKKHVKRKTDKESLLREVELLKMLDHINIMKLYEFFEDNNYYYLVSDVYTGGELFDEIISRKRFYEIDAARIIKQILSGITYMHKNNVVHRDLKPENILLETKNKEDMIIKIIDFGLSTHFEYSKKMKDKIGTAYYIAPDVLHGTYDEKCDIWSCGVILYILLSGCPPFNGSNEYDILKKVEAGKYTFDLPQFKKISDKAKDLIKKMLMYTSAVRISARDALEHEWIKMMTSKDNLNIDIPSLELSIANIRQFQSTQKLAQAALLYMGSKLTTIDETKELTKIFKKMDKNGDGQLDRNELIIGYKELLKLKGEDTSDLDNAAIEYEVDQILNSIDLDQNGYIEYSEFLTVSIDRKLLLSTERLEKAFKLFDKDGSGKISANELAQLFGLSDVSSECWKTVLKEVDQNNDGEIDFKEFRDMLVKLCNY

Structure (SMILES)	growth inhibition [1]	inhibition [2]	inhibition [3] [%]	growth inhibition [4]	outcome [5]	outcome [6]	outcome [7]	outcome [8]
O=C(CCNc1ccnc(NCC2CCCCC2)n1)Nc1ccccc1	48%	55% (active)	-3	95% (active)	inactive	inactive	inactive	inactive
O=[N+]([O-])c1ccccc1C=NNc1ccnc2cc(Cl)ccc12	89% (active)	-5%	3	101% (active)	inactive	inactive	inactive	inactive
Cc1ccc(CNC(=O)c2cc3c(=O)n4ccccc4nc3n(CCCN3CCOCC3)c2=N)cc1	5%	21%	-3	92% (active)	inactive	inactive	inactive	inactive
CN1CCN(CC(=O)Nc2cccc(-c3ccc(-c4nc5ccc(F)cc5[nH]4)s3)c2)CC1	94% (active)	71% (active)	-4	101% (active)	inactive	inactive	inactive	inactive
NC1=NC2(CCCCC2)N(OCCCCCCC2CCCCC2)C(N)=N1	49%	77% (active)	-4	97% (active)	inactive	inactive	inactive	inactive
CN1CCC[C@@H](Oc2cc3c(cc2Br)CCN3C(=O)Nc2ccc(-c3ccncc3)c(Cl)c2)C1	64% (active)	26%	-7	99% (active)	inactive	inactive	inactive	inactive
CCN(CC)C(=NCCCCCCN=C(/N=C(\N)c1ccc(Cl)cc1)N(CC)CC)/N=C(\N)c1ccc(Cl)cc1	99% (active)	1%	1	97% (active)	inactive	inactive	inactive	inactive
FC(F)(F)c1ccc2nc(-c3cccc(-c4cccc(CNCC5CCCO5)c4)c3)[nH]c2c1 (configuration not stated)	96% (active)	23%	-2	100% (active)	inactive	inactive	inactive	inactive
Cc1cccc2[nH]c(-c3ccc(-c4ccc(CN5CCN(CCO)CC5)cc4)cc3)nc12	97% (active)	20%	-4	100% (active)	inactive	inactive	inactive	inactive
CC1(C)C(=O)Nc2ccc3c(c21)CC1SC(=O)NN=C31 (configuration not stated)	92% (active)	6%	-1	96% (active)	inactive	inactive	inactive	inactive
COc1cc2nc(N3CCN(c4nc(N)c5cc(OC)c(OC)cc5n4)CC3)nc(N)c2cc1OC	99% (active)	13%	-4	101% (active)	inactive	inactive	inactive	inactive
CC(C)C[C@@H](NC(=O)OC(C)(C)C)C(=O)Nc1ccc(Cc2ccc(NC(=O)[C@@H](CC(C)C)NC(=O)OC(C)(C)C)cc2)cc1	96% (active)	8%	6	96% (active)	inactive	inactive	inactive	inactive
O=C(Nc1ccccc1)N(Cc1ccccc1-c1cccc(CNCc2ccc3c(c2)OCO3)c1)C1CCN(Cc2ccccc2)CC1	64% (active)	35%	1	101% (active)	inactive	inactive	inactive	inactive
O=C(NCCN1CCCCC1)N1CCCN(c2ncnc3cc(-c4ccccc4)sc23)CC1	80% (active)	2%	-1	89% (active)	inactive	inactive	inactive	inactive
CCCc1cn2c3c(cc(C(=O)N[C@@H](Cc4ccccc4)[C@H](O)CNC4CCOCC4)cc13)N(C)S(=O)(=O)CC2	98% (active)	1%	3	99% (active)	inactive	inactive	inactive	inactive
Cc1cc2cc(NC(=O)Nc3ccnc4ccccc34)ccc2n1C	33%	17%	4	90% (active)	inactive	inactive	inactive	inactive
CCOc1ccc2c(NN=Cc3cccc(F)c3)cc(C)nc2c1	100% (active)	0%	7	100% (active)	inactive	inactive	inactive	inactive
CCNc1cc(C(=O)N[C@@H](Cc2ccccc2)[C@H](O)CNCc2cc(OC)cc(OC)c2)cc(N2CCCC2=O)c1	75% (active)	-7%	2	100% (active)	inactive	inactive	inactive	inactive
N#Cc1ccc(-c2ccc(C(=O)NCCCCN3CCC(c4cn(CCCO)c5ccccc45)CC3)cc2)cc1	56% (active)	31%	-2	98% (active)	inactive	inactive	inactive	inactive
COc1ccc2nc(C)cc(NN=Cc3cccc([N+](=O)[O-])c3)c2c1	97% (active)	6%	7	102% (active)	inactive	inactive	inactive	inactive

Structure (SMILES)	growth inhibition [1]	inhibition [2]	inhibition [3] [%]	growth inhibition [4]	outcome [5]	outcome [6]	outcome [7]	outcome [8]
COc1ccc(CNCc2ccccc2)cc1-c1ccc(S(=O)(=O)NCCN2CCCC2)c(F)c1	42%	29%	5	87% (active)	inactive	inactive	inactive	inactive
Cc1cccc2[nH]c(-c3ccc(-c4ccc(CN5CCN(CCN6CCOCC6)CC5)cc4)cc3)nc12	74% (active)	49%	-1	98% (active)	inactive	inactive	inactive	inactive
COc1ccc(NC(=O)/C=C/c2ccccc2Cl)cc1OCCN1CCC(N2CCN(C)CC2)CC1	49%	19%	5	102% (active)	inactive	inactive	inactive	inactive
Cc1cc(Cl)c(S(=O)(=O)N(C)c2ccccc2)cc1OCC(=O)NC1CCCCC1	94% (active)	3%	-3	99% (active)	inactive	inactive	inactive	inactive
O=C(c1ccc(-c2ccc(Cl)cc2)o1)N1CCc2cc3nccc(N4CCN5CCC[C@H]5C4)c3cc21	86% (active)	1%	-3	101% (active)	inactive	inactive	inactive	inactive
O=C(Nc1cccc(CN2CCCN(Cc3ncc[nH]3)CC2)c1)c1ccc2ccccc2c1	2%	13%	-1	100% (active)	inactive	inactive	inactive	inactive
O=C(Nc1cccc(-c2ccc(-c3nc4ccc(C(F)(F)F)cc4[nH]3)cc2)c1)Nc1ccc(F)c(F)c1F	99% (active)	45%	-2	102% (active)	inactive	inactive	inactive	inactive
O=C(N[C@H]1CCN(CCc2ccc(O[C@H]3CCNC3)c(Br)c2)C1)c1ccc(Cl)c(Cl)c1	0%	28%	-4	100% (active)	inactive	inactive	inactive	inactive
Cc1ccc(C)c(-n2c(SCC(=O)Nc3ccc(C(N)=O)cc3)nnc2-c2cccc(Cl)c2)c1	91% (active)	6%	4	92% (active)	inactive	inactive	inactive	inactive
C=C1C[C@@H](n2cnc3c(NC(=O)c4ccccc4)ncnc32)[C@@H](F)[C@@H]1OC(c1ccccc1)(c1ccccc1)c1ccccc1	97% (active)	16%	-5	98% (active)	inactive	inactive	inactive	inactive
NCc1ccc(-c2cccc(CNC3CCN(Cc4ccccc4)CC3)c2)cc1	50% (active)	24%	-7	100% (active)	inactive	inactive	inactive	inactive
O=C(O[C@H]1CN[C@H](C#Cc2cc3c(Nc4ccc(OCc5cccc(F)c5)c(Cl)c4)ncnc3s2)C1)N1CCCC1	67% (active)	11%	-7	99% (active)	inactive	inactive	inactive	inactive
CCOc1cc(C)ccc1N1CCN(CCN2CCC(NC(=O)c3ccc(-c4ccc(C#N)cc4)cc3)CC2)CC1	3%	9%	-1	84% (active)	inactive	inactive	inactive	inactive
Nc1ncnc2cc(-c3cccc(S(N)(=O)=O)c3)sc12	99% (active)	13%	2	98% (active)	inactive	inactive	inactive	inactive
COc1cc(C2=NN(S(=O)(=O)c3c(C)cc(C)cc3C)CCCC2)ccc1Cl	76% (active)	9%	1	85% (active)	inactive	inactive	inactive	inactive
COc1ccccc1NC(=O)Nc1ccc(-c2ccc(-c3nc4ccc(C(F)(F)F)cc4[nH]3)cc2)cc1	61% (active)	52% (active)	3	101% (active)	inactive	inactive	inactive	inactive
Clc1ccc2c(NCCc3ccccc3)ccnc2c1	99% (active)	31%	-3	93% (active)	inactive	inactive	inactive	inactive
c1cc(-c2ccc(CNC3CCOCC3)cc2)cc(-c2nc3ccccc3[nH]2)c1	100% (active)	30%	3	100% (active)	inactive	inactive	inactive	inactive
CC(=O)Nc1nc(C(=O)Nc2cccc(-c3ccc(-c4nc5c(C)cccc5[nH]4)cc3)c2)cs1	61% (active)	100% (active)	-3	100% (active)	inactive	inactive	inactive	inactive
